Mtb UGM inh = M. tuberculosis UGM enzyme inhibitors, primary screen, biochemical, fluorescence polarization, single point; AID 504406, 2011; purified UGM, fluorescence polarization probe displacement; UDP-galactopyranose mutase (Mycobacterium tuberculosis (strain ATCC 25618 / H37Rv)), …; inhibition, % at 10 µM; 0.06% of 320,000 active; in the data active = inhibition above about 10%, passing the limit was not always enough
Mtb FBA inh = Mtb FBA enzyme inhibitors, primary screen, biochemical, fluorescence, strain H37Rv | Fructose-bisphosphate aldolase (Mycobacterium tuberculosis (strain ATCC 25618 / H37Rv)), … | purified M. tuberculosis FBA, fluorescence read-out | inhibition, % at 1 µM | 2.3% of 360,000 active;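 also: 0% = vehicle and 100% = reference inhibitor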
Target sequence (P9WQA3 whole entry, looked up): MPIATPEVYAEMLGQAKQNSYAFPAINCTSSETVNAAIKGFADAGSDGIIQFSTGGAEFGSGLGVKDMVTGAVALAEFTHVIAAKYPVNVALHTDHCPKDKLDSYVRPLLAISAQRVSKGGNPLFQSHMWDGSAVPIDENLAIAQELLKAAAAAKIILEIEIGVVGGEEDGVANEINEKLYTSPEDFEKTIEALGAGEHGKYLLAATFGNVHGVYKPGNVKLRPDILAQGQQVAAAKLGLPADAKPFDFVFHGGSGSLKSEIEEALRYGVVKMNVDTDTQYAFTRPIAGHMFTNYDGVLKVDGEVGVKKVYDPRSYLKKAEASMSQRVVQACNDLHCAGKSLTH
GDH-TPI counter-1 = GDH-TPI coupling enzyme inhibitors, primary screen, artefact control for M. tuberculosis FBA inhibitor project, biochemical, absorbance, full deck. GDH-TPI coupled enzyme counterscreen, NADH absorbance. 1.2% of 360,000 active. AID 588335, 2011. inhibition, % at 4.8 µM; in the data active = inhibition above about 30%;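 also: 0% = DMSO wells and 100% = wells lacking the enzyme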
Rv3671c inh = Rv3671c serine protease inhibitors, primary screen, biochemical, fluorescence polarization, M. tuberculosis H37Rv | P9WHR9 | inhibition, % at 5.96 µM | 0.048% of 320,000 active | AID 2606, 2010; in the data active = inhibition above about 38%;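 also: extracellular domain of Rv3671c used as enzyme; 0% = enzyme with DMSO and 100% = no enzyme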
SSB-PriA inh = inhibitors of Klebsiella pneumoniae PriA binding to SSB C-terminal tail, primary screen, biochemical, AlphaScreen; PriA–SSB C-terminal tail interaction (Klebsiella pneumoniae); AlphaScreen SSBct-PriA binding, biotinylated peptide; inhibition, % at 33 µM; 0.6% of 430,000 active; AID 1272365, 2023; in the data active = inhibition mostly above about 37%, no sharp cut-off; inactive = mostly below about 20%;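 also: plate controls were negative control peptide for no effect and reference peptide for full effect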
Mtb bLac sens = beta-lactam sensitization of Mtb H37Rv, H37Rv | inhibition, % at 25 µM | M. tuberculosis H37Rv growth with meropenem, percent inhibition | AID 434955, 2010 | 0.27% of 330,000 active; call rule not given here;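 also: growth measured after seven days incubation then overnight dye step; 0% = bacteria only wells and 100% = bacteria with antibiotic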
Rv3671c cf = Rv3671c serine protease inhibitors, retest, confirmation, biochemical, fluorescence polarization, M. tuberculosis H37Rv. shares compounds with Rv3671c inh. inhibition, % at 5.96 µM. 40% of 140 active. AID 2761, 2010; in the data active = inhibition above about 38%
DNA intercal FP = DNA intercalation detected by acridine orange polarization counter-screen. shares compounds with Mtb UGM inh. acridine orange-DNA binding, fluorescence polarization. AC50, µM. 60% of 35 active;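 active = fitted AC50 no greater than ten times the top concentration tested, cut at about 17 µM in these data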
Mtb FBA confirm = M. tuberculosis aldolase blockers, biochemical, fluorescence, strain H37Rv, confirmation; inhibition, % at 1 µM; shares compounds with Mtb FBA inh; AID 651616, 2012; 78% of 5,600 active; purified M. tuberculosis FBA, fluorescence read-out;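 also: 0% = vehicle wells and 100% = reference inhibitor wells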
GDH-TPI counter-2 = GDH-TPI coupling enzyme inhibitors, artefact control for M. tuberculosis FBA inhibitor project, biochemical, fluorescence, high throughput; shares compounds with Mtb FBA inh; GDH-TPI coupled enzyme counterscreen; inhibition, % at 1 µM; 81% of 5,600 active; AID 652141, 2013; in the data active = inhibition above about 10%
* hit, by the source's call; / = no result shown; + = active, no number. A selection: hits, their analogues and other compounds. The true share with any hit is near 3.2%. Rule as the data show it, unless noted: active = inhibition above about 27%; inactive = the rest.

SMILES	Mtb UGM inh	Mtb FBA inh	GDH-TPI counter-1	Rv3671c inh	SSB-PriA inh	Mtb bLac sens	Rv3671c cf	others
Nc1ccc2nc(-c3ccc(-c4nc5ccc(N)cc5[nH]4)cc3)[nH]c2c1	4	/	/	39*	-14	-2	50*
Cc1[nH]c2ccccc2c1/C=N/Nc1nc2ccccc2[nH]1	2	1	23	59*	/	82	41*
CCOc1ccccc1CNC(=O)c1ccc2nc(N3CCOCC3)sc2c1	1	1	-9	-2	1	16	/
O=C1CCN2C=Nc3cccc4ccc1c2c34	39*	-8	11	-11	-13	-2	/	DNA intercal FP=13*
Cc1ccc(S(=O)(=O)N2CCN(C(=O)c3nn(C(C)C)c(=O)c4ccccc34)CC2)cc1C	3	0	2	1	-7	-12	/
CC12CCC(=O)N1C(C(=O)Nc1cc(C(F)(F)F)ccc1N1CCCCC1)CS2 (stereo not given)	-2	1	4	40*	6	-2	0
Cc1cc(NS(=O)(=O)c2ccc(Nc3nc(-c4sc(NC(=O)c5ccccc5)nc4C)cs3)cc2)no1	0	/	/	63*	/	11	50*
COc1ccc(-c2noc(Cn3cnc4c(nnn4Cc4cccc(Cl)c4)c3=O)n2)c(OC)c1	/	/	/	/	-8	/	/
CC(C)N(C(=O)[C@H]1C[C@H](CC(=O)NC(C)(C)C)C(=O)N2CCc3c([nH]c4cc(-c5ccco5)ccc34)[C@]12C)C(C)C	/	21	-8	/	5	/	/
CCOC(=O)c1ccccc1NC(=O)C1CC(=O)N(C(C)(C)C)C1 (stereo not given)	1	0	-7	1	5	-3	/
C=CC(=O)Nc1cccc(Oc2ncnc3[nH]cc(-c4cnc5ccccc5c4)c23)c1	2	4	9	-34	5	9	/
COc1ccc(-c2cc(C(F)(F)F)nc(S(=O)(=O)CCC(=O)N3CCOCC3)n2)cc1	-1	0	10	60*	-28	47	-7
Cc1nc2ccccc2n2c(O)c(CC(=O)O)cc12	0	3	8	53*	-5	8	5
C=C1c2cccc(O)c2C(O)=C2C(=O)[C@]3(O)C(O)=C(C(N)=O)C(=O)[C@@H](N(C)C)[C@@H]3[C@@H](O)[C@H]12	6	0	13	50*	7	79	3
Cc1ccc2nc3c(cc(C(=O)NC4CCCCC4)c(=N)n3C3CCCCC3)c(=O)n2c1	0	71*	-4	0	-3	-4	/	Mtb FBA confirm=121*;GDH-TPI counter-2=85*
CCS(=O)(=O)Nc1ccc(C2=NN(S(=O)(=O)c3ccc(OC)cc3)C(c3cccs3)C2)cc1 (stereo not given)	/	/	/	/	-8	/	/
O=C(c1ccccc1Br)N1CCN(c2ccc(Cl)cc2)CC1	/	/	/	/	-3	/	/
Oc1ccc(/C=N/Nc2ccnc3cc(Cl)ccc23)cc1O	-1	-3	5	54*	/	1	30
O=C(Nc1cccc(C(F)(F)F)c1)N1CCC(c2nnc(-c3ccsc3)o2)CC1	/	/	/	/	10	/	/
O=C(NCc1cccnc1)c1ccccc1NS(=O)(=O)c1ccc(F)cc1	-2	9	-6	7	1	2	/
N#Cc1cc([N+](=O)[O-])ccc1NCCCN1CCOCC1	/	/	/	/	-9	/	/
CCSc1nc(-c2cccs2)nc2ccccc12	2	1	0	0	-8	9	/
CN1C(=O)NC(c2ccccc2[N+](=O)[O-])C2=C1CCCC2=O (stereo not given)	12*	2	14	74*	-2	0	38*
CN(C)CCCN(C(=O)c1ccco1)c1nc2c(F)cccc2s1	1	2	7	8	-4	-10	/
C[n+]1c(-c2ccccc2)c2cc(N)ccc2c2ccc(N)cc21	-1	-7	21	74*	69	100	90*
SMILES	Mtb UGM inh	Mtb FBA inh	GDH-TPI counter-1	Rv3671c inh	SSB-PriA inh	Mtb bLac sens	Rv3671c cf	others
Cn1ncc2c(NCCO)nc(N3CCN(c4cccc(Cl)c4)CC3)nc21	/	/	/	/	14	/	/
N#CC1(P(=O)(c2ccccc2)c2ccccc2)CCCC1	1	-1	7	81*	2	-8	2
O=c1[nH]nc(CNc2ccc(O)cc2)c2ccccc12	0	-1	4	40*	4	-3	-7
CC[n+]1c(C=C2Sc3ccccc3N2C)ccc2cccc(C)c21	/	/	/	/	44	/	/
Cc1ccc(Cl)cc1N1CCN(C(=O)C2CCN(S(C)(=O)=O)CC2)CC1	6	5	4	-11	-5	-7	/	DNA intercal FP=>35
CC(C)(C)C1(C)OC(=O)C(=Cc2ccc(OCC(=O)Nc3ccccc3)cc2)C(=O)O1 (stereo not given)	1	1	15	2	-15	-6	/	DNA intercal FP=>35
O=C(CSc1ccc(Cl)cc1)Nc1nnc(-c2cc(Cl)ccc2Cl)o1	/	/	/	/	-12	/	/
Cc1ccc(C2=[N+]([O-])C3(CCCCCC3=NNC(N)=O)N(O)C2(C)C)o1 (stereo not given)	/	/	/	/	-3	/	/
Cc1ccc(Cn2c(C3CCCN3c3nc(C)cs3)nc3cc(C(=O)NCCCO)ccc32)cc1 (stereo not given)	4	-2	11	3	2	2	/
COc1ccc(-n2nnc(C(=O)OCc3ccccc3Cl)c2C)cc1	/	/	/	/	-7	/	/
Nc1ccc(Nc2nc3ccccc3[nH]2)cc1	-1	1	-1	50*	85	-3	46*
O=C(Nc1ccc(F)c(Cl)c1)c1cc(S(=O)(=O)N2CCCCCC2)ccc1F	/	/	/	/	-7	/	/
COCCN1CCC(CNC(=O)c2cccc(C)c2)CC1	/	/	/	/	7	/	/
CCc1cc(=O)oc2cc(C)c(CN3CCCC3)c(O)c12	0	-1	21	1	-11	32	/
O=[N+]([O-])c1cc(/C=N/Nc2nc3ccccc3[nH]2)c(O)cc1O	0	/	/	60*	/	8	29
Cc1nn(C)c(C)c1N1C(=O)c2cccc3c(N)ccc(c23)C1=O	68*	-16	19	11	-3	-17	/	DNA intercal FP=6.1*
O=C(NC1CCS(=O)(=O)C1)c1ccc(Br)o1 (stereo not given)	4	-1	-2	3	-4	-6	/
CC(=O)Nc1ccc(-c2cn3ccsc3n2)cc1	2	-2	2	-7	-5	-8	/	DNA intercal FP=>35
O=[N+]([O-])c1ccc(NCc2ccccc2)c2nonc12	7	/	/	49*	8	6	43*
COc1ccccc1CCNC(=O)C(=O)c1cn(CC(=O)N2CCOCC2)c2ccccc12	3	80*	3	-7	-5	5	/	Mtb FBA confirm=104*;GDH-TPI counter-2=85*
CN(C)c1nc(OCCNC(=O)COc2ccccc2Cl)nc(N(C)C)n1	1	55*	15	-1	-2	-3	/	Mtb FBA confirm=+;GDH-TPI counter-2=189*

From PubChem BioAssay
